In the supplement of paper PMC11577813, “Eurasian spruce bark beetle detects lanierone using a highly expressed specialist odorant receptor, present in several functional sensillum types” (BMC Biology, 2024):
± gives the standard deviation of the averaged measurements.

How the values were obtained:
[1] = system: (+)-isopinocamphone A-neuron OSN class; assay: net action potential response of A-neuron (blank-subtracted) (spikes/s (Hz)); higher = stronger excitation; conditions: 10 µg on filter paper; neuron: A neuron (large spike amplitude)
How it was run: (§1)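 Single sensillum recordings with tungsten electrodes were taken from one fixed antenna of live lab-reared adult Ips typographus, with each compound (10 μg in paraffin oil on filter paper in a pipette) given as a 0.5 s pulse at 0.3 L/min into a humidified, charcoal-filtered 1.8 L/min airstream. AutoSpike counts of A-neuron or B-neuron spikes in 0.5 s windows had the pre-stimulus count subtracted. Responses were then converted to spikes/s, blank-subtracted and averaged over 1–4 sensilla.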

[2] = system: (+)-trans-4-thujanol A-neuron OSN class; assay: as above; conditions: 10 µg on filter paper; neuron: A neuron (large spike amplitude)
How it was run: as §1

[3] = system: (5S,7S)-trans-conophthorin A-neuron OSN class; assay: as above; conditions: 10 µg on filter paper; neuron: A neuron (large spike amplitude)
How it was run: as §1

[4] = system: myrcene A-neuron OSN class; assay: as above; conditions: 10 µg on filter paper; neuron: A neuron (large spike amplitude)
How it was run: as §1

[5] = system: p-cymene A-neuron OSN class; assay: as above; conditions: 10 µg on filter paper; neuron: A neuron (large spike amplitude)
How it was run: as §1

[6] = system: lanierone-responsive B-neuron OSN class (ItypOR36); assay: net action potential response of lanierone B-neuron (blank-subtracted) (spikes/s (Hz)); higher = stronger excitation; conditions: 10 µg on filter paper, neuron: B neuron (small spike amplitude)
How it was run: as §1

[7] = system: ipsdienol A-neuron OSN class; assay: net action potential response of A-neuron (blank-subtracted) (spikes/s (Hz)); higher = stronger excitation; conditions: 10 µg on filter paper; neuron: A neuron (large spike amplitude)
How it was run: as §1

[8] = co-localized A-neuron class: (4S)-cis-verbenol
[9] = co-localized A-neuron class: (5S,7S)-trans-conophthorin
[10] = co-localized A-neuron class: (+)-isopinocamphone
[11] = co-localized A-neuron class: (+)-trans-4-thujanol
[12] = co-localized A-neuron class: ipsdienol
[13] = co-localized A-neuron class: myrcene
[14] = co-localized A-neuron class: p-cymene

| Structure (SMILES) | net action potential response [1] | net action potential response [2] | net action potential response [3] | net action potential response [4] | net action potential response [5] | net action potential response [6, 8] | net action potential response [6, 9] | net action potential response [6, 10] | net action potential response [6, 11] | net action potential response [6, 12] | net action potential response [6, 13] | net action potential response [6, 14] | net action potential response [7] |
| --- | --- | --- | --- | --- | --- | --- | --- | --- | --- | --- | --- | --- | --- |
| CC(=O)OCCc1ccccc1 [2-Phenethyl acetate] | 0.667 ± 3.1 | 2.5 ± 4.1 | 2 ± 2 | 8 | -1.33 ± 4.6 | 5.33 ± 13 | -0.667 ± 3.1 | -1.33 ± 3.1 | 0.5 ± 4.1 | -6.67 ± 7 | -6 | -5.33 ± 2.3 | – |
| CC1=CCC2CC1C2(C)C (stereo not drawn) [(+)-α-Pinene] | 3.33 ± 3.1 | 2.5 ± 3 | -1.5 ± 6.8 | 4 | 2.67 ± 1.1 | 0 ± 12 | -0.5 ± 4.7 | 0.667 ± 5.8 | 2 ± 2.8 | -4 ± 4 | -4 | 1.33 ± 7 | – |
| CC1=CCC2C(C1)C2(C)C (single isomer, unassigned; (+)) [(+)-3-Carene] | 2 ± 5.3 | 7.5 ± 6.8 | 6.67 ± 4.6 | 12 | 50.7 ± 18 | 1.33 ± 13 | 3.33 ± 2.3 | -2.67 ± 5 | -2.5 ± 2.5 | -1.33 ± 4.2 | -2 | -3.33 ± 4.2 | – |
| CC[C@H]1O[C@]2(C)CCC[C@H]1O2 (racemic) [(±)-exo-Brevicomin] | -0.667 ± 4.2 | 2.5 ± 2.5 | 173 ± 40 | 6 | 0 ± 2 | 0 ± 2 | -4 ± 2 | -2 | -1 ± 1.1 | 4 ± 12 | 2 | -3.33 ± 2.3 | – |
| CCC(C)CO (racemic) [(±)-2-Methyl-1-butanol] | 0 ± 2 | 2.5 ± 6.8 | 5 ± 1.1 | 4 | 8 ± 4 | 0 ± 3.5 | 2 ± 3.3 | -2 ± 2 | 3.5 ± 3 | -1.33 ± 5 | -4 | -2 ± 4 | – |
| CC(=O)CC/C=C(\C)CCC=C(C)C [Geranylacetone] | 2 ± 2 | 1 ± 4.8 | 4.67 ± 7 | -2 | 3 ± 4.2 | – | – | – | – | – | – | – | – |
| CC/C=C/CCO | 8.67 ± 14 | 27.5 ± 23 | -2 ± 2 | -4 | 0.667 ± 3.1 | – | – | – | – | – | – | – | – |
| C[C@]12CCC[C@](C)(OC1)O2 (racemic) [(±)-Frontalin] | 2 ± 5.3 | 1 ± 3.5 | 96 ± 57 | -8 | 1.33 ± 1.1 | -1.33 ± 8.1 | -2 ± 2 | 0 ± 7.2 | 0.5 ± 4.1 | 0 ± 4 | 0 | -4 ± 4 | – |
| CCc1ccc(O)c(OC)c1 [4-Ethylguaiacol] | -1.33 ± 2.3 | 1 ± 1.1 | 3.33 ± 4.2 | 4 | 0.667 ± 2.3 | – | – | – | – | – | – | – | – |
| C=CCc1ccc(OC)c(OC)c1 [Eugenol methyl ether] | -0.667 ± 5.8 | 0 ± 1.6 | 4 ± 2.3 | 0 | 4.67 ± 5 | – | – | – | – | – | – | – | – |
| CCCCCC=O [Hexanal] | 4.67 ± 3.1 | 0.5 ± 4.4 | 2.67 ± 7.6 | 4 | 2 ± 3.5 | 0.667 ± 3.1 | -0.667 ± 1.1 | -1.33 ± 9 | -3 ± 2.6 | -3.33 ± 4.2 | 2 | 3.33 ± 4.6 | – |
| C=C(C)C1CC=C(C)C(=O)C1 (racemic) [(±)-Carvone] | -1.33 ± 1.1 | 1 ± 2.6 | 1 ± 3.5 | 0 | 30 ± 22 | – | – | – | – | – | – | – | – |
| CC1=CCC(C(C)C)=CC1 [γ-Terpinene] | -0.667 ± 3.1 | -1 ± 4.2 | 3 ± 4.8 | 6 | 117 ± 49 | -2 ± 5.3 | 0.5 ± 6 | -0.667 ± 6.1 | -0.5 ± 1.9 | 0 ± 6 | -6 | -4 ± 3.5 | – |
| CC1=CC(=O)[C@@H]2C[C@H]1C2(C)C [(-)-Verbenone] | 0.667 ± 1.1 | 1 ± 4.8 | -5 ± 4.8 | -6 | -0.667 ± 3.1 | 1.33 ± 6.4 | -0.667 ± 1.1 | -4.67 ± 6.1 | 4 ± 6.7 | 2 ± 4 | 6 | 2 ± 2 | – |
| C=CC(=C)CC(O)C=C(C)C (racemic) [(±)-Ipsdienol] | -4.67 ± 1.1 | -1.5 ± 1.9 | -2.5 ± 1.9 | 40 | -1.33 ± 4.2 | 2.67 ± 15 | -0.5 ± 3.4 | -2.67 ± 4.2 | 0 ± 1.6 | -4.67 ± 10 | -4 | -0.667 ± 1.1 | – |
| CC(C)[C@@]12CC[C@@](C)(O)[C@@H]1C2 [(+)-trans-4-Thujanol] | 11.3 ± 16 | 133 ± 37 | -1 ± 1.1 | -4 | 37.3 ± 13 | – | – | – | – | – | – | – | – |

| Structure (SMILES) | net action potential response [1] | net action potential response [2] | net action potential response [3] | net action potential response [4] | net action potential response [5] | net action potential response [6, 8] | net action potential response [6, 9] | net action potential response [6, 10] | net action potential response [6, 11] | net action potential response [6, 12] | net action potential response [6, 13] | net action potential response [6, 14] | net action potential response [7] |
| --- | --- | --- | --- | --- | --- | --- | --- | --- | --- | --- | --- | --- | --- |
| CC(C)CCO [3-Methyl-1-butanol] | 2 ± 2 | 11 ± 11 | 3.33 ± 3.1 | -2 | 7.33 ± 6.1 | 3.33 ± 2.3 | 0.667 ± 6.1 | 1.33 ± 11 | -4 ± 2.3 | -4.67 ± 6.4 | -6 | -0.667 ± 2.3 | – |
| C=Cc1ccc(OC)cc1 [4-Vinyl anisole] | -0.667 ± 4.2 | 1.5 ± 3.4 | -1.33 ± 3.1 | -2 | 15.3 ± 14 | – | – | – | – | – | – | – | 2 ± 6 |
| C=Cc1ccccc1 [Styrene] | 5.33 ± 6.1 | 8.5 ± 18 | 6 ± 7.2 | -2 | 18.7 ± 15 | -6 ± 8.7 | -1.33 ± 1.1 | -4.67 ± 4.6 | -0.5 ± 6.6 | -1.33 ± 4.6 | 4 | -6 ± 2.8 | – |
| CC1(C)C2CC=C(CO)C1C2 (racemic) [(±)-Myrtenol] | 1.33 ± 5 | 1.5 ± 2.5 | -1 ± 3.5 | 2 | 1.33 ± 3.1 | – | – | – | – | – | – | – | 0.667 ± 3.1 |
| C=CC(=C)CCC=C(C)C [Myrcene] | -2 ± 2 | 0.5 ± 3 | 2 ± 10 | 128 | 3.33 ± 2.3 | 7.33 ± 7.6 | 0 ± 6 | 1.33 ± 9 | 2.5 ± 6.6 | 2.67 ± 4.2 | -6 | -2.67 ± 4.6 | – |
| COc1ccc(C)cc1 [4-Methyl anisole] | 7.33 ± 4.6 | 6.5 ± 3.4 | 2 ± 2 | -4 | 44 ± 12 | – | – | – | – | – | – | – | 4 ± 2 |
| CC/C=C\CCO | 10.7 ± 27 | 74.5 ± 42 | -2 ± 4 | 6 | 0 ± 4 | – | – | – | – | – | – | – | – |
| CC(=O)c1ccccc1 [Acetophenone] | 2.67 ± 4.2 | 2 ± 2.8 | 2 ± 2 | -2 | 4.67 ± 7.6 | – | – | – | – | – | – | – | – |
| CCCCCC(O)CC (racemic) [(±)-3-Octanol] | 10 ± 10 | 57.5 ± 45 | 13 ± 10 | 6 | 3.33 ± 2.3 | 1.33 ± 7.6 | -1 ± 3.5 | -3.33 ± 4.2 | -4 ± 8.6 | -4.67 ± 4.2 | -6 | -3.33 ± 5.8 | – |
| COc1ccccc1 [Anisole] | 2 ± 5.3 | 1 ± 4.2 | 1.33 ± 4.2 | -2 | 10.7 ± 5.8 | – | – | – | – | – | – | – | – |
| CC(=O)OC/C=C(\C)CCC=C(C)C [Geranyl acetate] | 0.667 ± 7 | 0 | 2 ± 7.2 | -4 | 1 ± 1.4 | – | – | – | – | – | – | – | – |
| CC1=CCC2CC1C2(C)C (stereo not drawn) [(-)-α-Pinene] | 4 ± 3.5 | -0.5 ± 1.9 | 2.67 ± 3.1 | 2 | 5.33 ± 6.4 | – | – | – | – | – | – | – | 1.33 ± 2.3 |
| CC(C)=CCC/C(C)=C/C=O [Citral (E/Z mix)] | 0.667 ± 5 | 0.5 ± 1.9 | 2 ± 7.2 | 2 | -2 ± 2 | – | – | – | – | – | – | – | – |
| C[C@@H]1C(=O)C[C@H]2C[C@@H]1C2(C)C [(+)-Isopinocamphone] | 172 ± 28 | -2 ± 5.9 | 1.33 ± 1.1 | -4 | -3.33 ± 2.3 | – | – | – | – | – | – | – | 0 ± 5.3 |
| c1ccc2c(c1)CCO2 [2,3-Dihydrobenzofuran] | 2 ± 2 | -1.5 ± 1.9 | 1.33 ± 3.1 | -6 | 6.67 ± 5.8 | – | – | – | – | – | – | – | – |
| CCC/C=C\CO | 18 ± 19 | 25.5 ± 12 | -2 ± 6 | 2 | 0 | – | – | – | – | – | – | – | – |
